Data: PubChem BioAssay
Unmarked numbers belong to inactive results. Activity calls are given as the source filed them. Rule as the data show it, unless noted: active = inhibition above about 36%; inactive = the rest.

Tests used:
[1] = system: transactivating tegument protein VP16 (Human herpesvirus 1); test: compounds suppressing VP16-driven luciferase signal – cell-based, luminescence, single concentration, counter-screen for SRC2 inhibitor project (AID 652007); settings: cell-based VP16 transactivation luciferase reporter, at 8.9 µM, stronger effect = higher value
[2] = target: Nuclear receptor coactivator 2 (Homo sapiens) (UniProt Q15596); test: inhibition of GAL4-SRC2 driven luciferase expression – cell-based, luminescence, HEK293, triplicate, confirmation (AID 652008;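 active = mean inhibition above 46.5%, the solvent-only control mean plus 3 SD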;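 also: 0% = DMSO-treated cells and 100% = Gossypol at 36 µM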); settings: HEK293 GAL4-SRC2 luciferase reporter, at 8.9 µM, stronger effect = higher value
Sequence of Nuclear receptor coactivator 2 (Homo sapiens) (Q15596 whole entry, looked up, the tested form may be a part): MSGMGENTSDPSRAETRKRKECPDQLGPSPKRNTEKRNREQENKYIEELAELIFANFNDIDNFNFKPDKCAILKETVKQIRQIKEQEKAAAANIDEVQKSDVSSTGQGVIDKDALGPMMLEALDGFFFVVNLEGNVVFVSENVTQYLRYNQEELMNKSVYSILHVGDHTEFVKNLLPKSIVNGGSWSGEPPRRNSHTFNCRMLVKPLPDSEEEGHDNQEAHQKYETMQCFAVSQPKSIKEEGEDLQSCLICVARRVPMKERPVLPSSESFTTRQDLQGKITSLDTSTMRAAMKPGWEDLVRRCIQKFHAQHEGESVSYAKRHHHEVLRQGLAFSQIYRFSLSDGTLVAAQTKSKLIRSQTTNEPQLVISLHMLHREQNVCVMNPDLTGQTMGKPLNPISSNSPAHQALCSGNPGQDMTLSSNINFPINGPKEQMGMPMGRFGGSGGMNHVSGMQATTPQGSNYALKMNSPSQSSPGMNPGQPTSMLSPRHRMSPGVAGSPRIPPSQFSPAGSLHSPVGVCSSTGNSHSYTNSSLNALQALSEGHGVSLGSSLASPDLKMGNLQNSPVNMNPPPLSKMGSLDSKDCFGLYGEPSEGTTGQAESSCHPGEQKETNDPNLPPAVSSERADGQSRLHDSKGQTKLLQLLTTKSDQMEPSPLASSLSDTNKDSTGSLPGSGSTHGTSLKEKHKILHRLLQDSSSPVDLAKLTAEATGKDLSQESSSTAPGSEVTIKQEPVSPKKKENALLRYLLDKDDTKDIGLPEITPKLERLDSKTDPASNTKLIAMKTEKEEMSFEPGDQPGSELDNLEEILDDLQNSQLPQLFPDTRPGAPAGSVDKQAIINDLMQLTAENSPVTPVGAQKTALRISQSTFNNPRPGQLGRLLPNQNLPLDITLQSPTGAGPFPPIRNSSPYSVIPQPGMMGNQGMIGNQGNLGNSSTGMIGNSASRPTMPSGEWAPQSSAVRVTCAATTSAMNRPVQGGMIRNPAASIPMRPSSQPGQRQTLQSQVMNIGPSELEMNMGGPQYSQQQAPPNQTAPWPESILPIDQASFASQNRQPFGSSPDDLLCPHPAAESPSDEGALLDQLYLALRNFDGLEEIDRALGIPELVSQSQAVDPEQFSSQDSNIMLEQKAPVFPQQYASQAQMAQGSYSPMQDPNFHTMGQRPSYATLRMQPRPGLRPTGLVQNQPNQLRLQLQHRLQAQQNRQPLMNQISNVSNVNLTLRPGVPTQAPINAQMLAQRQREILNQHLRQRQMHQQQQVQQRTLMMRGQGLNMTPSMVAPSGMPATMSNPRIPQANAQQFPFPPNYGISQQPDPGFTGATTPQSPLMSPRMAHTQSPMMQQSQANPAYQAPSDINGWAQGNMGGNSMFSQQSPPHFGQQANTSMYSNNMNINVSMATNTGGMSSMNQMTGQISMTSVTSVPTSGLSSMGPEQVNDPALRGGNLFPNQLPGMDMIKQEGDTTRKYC

| SMILES | inhibition [1] | inhibition [2] |
| --- | --- | --- |
| CC(C)(C)c1ccc(OC(=O)Nc2ccc(O)c(C(=O)O)c2)cc1 | 7.15% | 30.5% |
| COc1cccc(NC(=O)c2cc(Cl)nnc2Cl)c1 | 23.6% | 44% |
| CCCCc1ccc(N/C(N)=N/c2nc(C)cc(C)n2)cc1 | 30.2% | 32.1% |
| CCN(CC)C(=O)C1CCCN(c2ncnc3c2cnn3-c2ccc(Cl)cc2)C1 (stereo unspecified) | -32.6% | 58.8% (active) |
| CCc1ccc(CNC(=O)c2cc3c(C)nc4ccccc4c3o2)cc1 | 20.6% | 10.3% |
| COc1ccc(C(=O)OCC(=O)Nc2ccc3c(c2)OCCO3)c(OC)c1 | 6.79% | -39% |
| O=C(Nc1nc2cc3c(cc2s1)OCCO3)c1ccco1 | 24.9% | 56.3% (active) |
| CC(C)(C)c1ccc(OCC(O)CSc2ncn[nH]2)cc1 (stereo unspecified) | 0.7% | 14.2% |
| CC(=O)O[C@@H]1C[C@H]2C(C)(C)C(=O)C=C[C@]2(C)[C@H]2CC[C@@]3(C)[C@H](c4ccoc4)OC(=O)[C@H]4O[C@]43[C@@]21C | 35.9% (active) | 27% |
| CCC(C)(C(=O)NC1CCCCC1)N(Cc1cccs1)C(=O)CC1NC(=O)NC1=O (stereo unspecified) | -9.62% | -11.8% |
| Cc1cc(Cl)ccc1OCCCC(=O)NO | 6.12% | 32.7% |
| Cc1cc(N)ccc1-n1nc2ccccc2n1 | -7.48% | 3.06% |
| O=C(CCCN1C(=O)/C(=C/c2ccc3c(c2)OCO3)SC1=S)Nc1ccc(C(=O)O)cc1 | 53.6% (active) | 36.2% |
